Among the data in PubChem BioAssay are composite z-score and z-score values, retold here.

The test system of experiment [1] is XIP peptide (Xip251-270) binding. The experiment can be described thus: XIP fragment 251-270 binding compounds – biochemical, small-molecule microarray, fluorescence 635/667 nm, 0.1 µg/mL protein, primary screen (AID 1182). Particulars: fluorescent protein binding, 635 nm, higher = more signal, called active from +8 up or from −8 down.
In a further experiment the test system is XIP peptide (Xip251-270). The experiment can be described thus: compounds binding XIP fragment 251-270 – biochemical, small-molecule microarray, fluorescence 635/667 nm, 0.5 µg/mL protein, primary screen (AID 1183). Particulars: fluorescence 635 nm, higher = more signal.
Experiment [2] is described as follows: blood-stage malaria parasite viability loss – strain 3D7, DAPI fluorescence, 100 nL, primary screen (AID 1184).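 Note: parasites grown inside human red blood cells in medium with human serum.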 Particulars: P. falciparum 3D7 growth, 3 d, higher = more signal.
In experiment [3] the target is Homeobox protein Hox-A13 (Mus musculus) (UniProt Q62424). The experiment can be described thus: disruptors of Hoxa13 oligonucleotide interaction – biochemical, fluorescence polarization, labeled oligonucleotide, primary screen (AID 1185). Conditions: Hoxa13:DNA binding, 15 min, higher = more signal, called active from +8 up or from −8 down. For orientation: Fluorescence polarisation rises when a labelled molecule tumbles more slowly, as on binding a larger partner.
Sequence of Homeobox protein Hox-A13 (Mus musculus) (Q62424 whole entry, looked up): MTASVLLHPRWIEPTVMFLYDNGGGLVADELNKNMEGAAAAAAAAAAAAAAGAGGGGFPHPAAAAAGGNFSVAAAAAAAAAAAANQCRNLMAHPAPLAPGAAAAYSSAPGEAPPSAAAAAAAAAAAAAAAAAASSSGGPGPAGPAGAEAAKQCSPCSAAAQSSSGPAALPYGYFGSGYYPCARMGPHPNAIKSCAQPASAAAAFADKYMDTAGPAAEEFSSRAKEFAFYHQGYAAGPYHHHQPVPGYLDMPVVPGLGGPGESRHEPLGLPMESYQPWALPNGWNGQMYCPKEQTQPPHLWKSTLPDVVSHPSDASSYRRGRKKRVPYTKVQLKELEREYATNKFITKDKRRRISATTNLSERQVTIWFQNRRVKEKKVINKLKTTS

A short description of experiment [4]: blockers of DNA damage checkpoint Chk1 activation – imaging, HeLa, hydroxyurea, phospho-Chk1 antibody, percent positive cells, primary screen (AID 1186). Conditions: hydroxyurea-induced phospho-Chk1 immunofluorescence imaging, higher = more signal.
Experiment [5] is described as follows: blockers of DNA damage checkpoint Chk1 activation – imaging, HeLa, hydroxyurea, phospho-Chk1 nuclear intensity, primary screen (AID 1187). Particulars: hydroxyurea-induced phospho-Chk1 immunofluorescence imaging, higher = more signal.

Structures are written as SMILES. Activity calls are given as the source filed them. Unless noted, the rule behind the calls is not given here.

Take `COc1ccc(C(O)C2C=CC3C(=O)N(c4ccccc4)C(=O)C3N2Nc2ccc(C(C)C)cc2)cc1OCc1ccccc1` (configuration not stated): the composite z-score in experiment [1] is 0.658 (inactive); in the experiment on XIP peptide (Xip251-270), 0.8. Further, the z-score is 0.1 in experiment [2], -0.47 (inactive) in experiment [3], -0.309 (inactive) in experiment [4] and -0.472 (inactive) in experiment [5].

Take `COC(=O)[C@@]1(Cc2ccc(OC)cc2)[C@H]2c3cc(C(=O)N4CCCC4)n(Cc4ccsc4Br)c3C[C@H]2CN1C(=O)c1ccccc1`: the composite z-score in experiment [1] was -0.0625 (inactive); in the experiment on XIP peptide (Xip251-270) it was 0.75. For the same compound, the z-score was -1.59 in experiment [2], -5.51 (inactive) in experiment [3], -0.592 (inactive) in experiment [4] and -1.13 (inactive) in experiment [5].

In the case of `CC(C)C[C@@H]1NC(=O)[C@@H]2C[C@H](C(=O)NCCCCCN)[C@H](c3cccc(OCCO)c3)N2C1=O`, the composite z-score in experiment [1] was 0.0825 (inactive); in the experiment on XIP peptide (Xip251-270) it was 0.758. The z-score is -0.0757 in experiment [2], -3.34 (inactive) in experiment [3], -0.356 (inactive) in experiment [4] and -0.49 (inactive) in experiment [5].

With `COC(=O)[C@@]1(Cc2ccc(OC)cc2)[C@H]2c3cc(C(=O)N4CCCC4)n(Cc4ccccc4)c3C[C@H]2CN1C(=O)c1ccccc1`, the composite z-score in experiment [1] was 0.738 (inactive); with XIP peptide (Xip251-270), 0.0127. Further, the z-score in experiment [2] is -1.5; in experiment [3] it was -3.78 (inactive); in experiment [4], 0.212 (inactive); in experiment [5], 0.07 (inactive).

For `COCC(=C=CC[C@@H](O)c1ccccc1OCCO)C[C@@H](O)c1cc(Cl)cc(Cl)c1O`, the composite z-score in experiment [1] is 0.589 (inactive); with XIP peptide (Xip251-270), 0.682. Moreover, the z-score was -1.84 in experiment [2], -3.71 (inactive) in experiment [3], 0.161 (inactive) in experiment [4] and 0.377 (inactive) in experiment [5].

For the compound `[N-]=[N+]=NCc1ccccc1[C@H]1OC(c2ccc(OCCCO)cc2)=N[C@@]1(Cc1ccccc1)C(=O)NCc1ccccc1`, the composite z-score in experiment [1] is 0.212 (inactive); in the experiment on XIP peptide (Xip251-270) it was 0.471. The z-score in experiment [2] was -2.49; in experiment [3] it was 2.55 (inactive); in experiment [4] it was -0.287 (inactive); in experiment [5] it was -0.083 (inactive).

As for `O=C1C2C=CC(C(O)c3ccc(F)cc3)N(Nc3ccccc3F)C2C(=O)N1c1ccccc1` (configuration not stated), the figures for the composite z-score (in experiment [1]; in the experiment on XIP peptide (Xip251-270)) were 1.27 (inactive) and 0.252, respectively. Also, the z-score is 0.712 in experiment [2], -3.25 (inactive) in experiment [3], 0.186 (inactive) in experiment [4] and 0.154 (inactive) in experiment [5].

As to `CCCC=C(CCC)[C@@H](NS(=O)(=O)c1cccs1)c1ccc(C(=O)OC)cc1`, the composite z-score in experiment [1] is 0.219 (inactive); with XIP peptide (Xip251-270), 0.507. The z-score in experiment [2] was -0.677; in experiment [3] it was -3.19 (inactive); in experiment [4] it was -0.284 (inactive); in experiment [5], 0.0089 (inactive).

As to `C=C(CCCC)C(=O)CC[C@@H](OC(=O)c1cccnc1)c1ccc(CO)o1`, the figures for the composite z-score (in experiment [1]; with XIP peptide (Xip251-270)) were 0.67 (inactive) and 0.561, respectively. Further, the z-score was -0.46 in experiment [2], -4.35 (inactive) in experiment [3], 0.575 (inactive) in experiment [4] and -0.023 (inactive) in experiment [5].

Regarding `COCCOC(=O)N1C(=O)[C@@]2(c3ccccc31)[C@H](c1ccccc1OCCO)N1[C@H](c3ccccc3)[C@H](c3ccccc3)OC(=O)[C@H]1[C@@H]2C(=O)Nc1nc2ccccc2s1`, the figures for the composite z-score (in experiment [1]; with XIP peptide (Xip251-270)) were 0.219 (inactive) and 0.823, respectively. Moreover, the z-score in experiment [2] was -0.697; in experiment [3], 0.922 (inactive); in experiment [4] it was 0.002 (inactive); in experiment [5], 0.122 (inactive).

Consider `COc1cc(CO)cc(I)c1O[C@H]1C=C(C(=O)NCCO)C[C@@H](N(CCN2CCOCC2)C(=O)C2CCOC2)[C@@H]1O` (some centres not stated), for which the composite z-score in experiment [1] was 0.384 (inactive); with XIP peptide (Xip251-270), 0.551. In addition, the z-score is 0.199 in experiment [2], -7.57 (inactive) in experiment [3], -0.182 (inactive) in experiment [4] and 0.246 (inactive) in experiment [5].

In the case of `CC(C)OC(=O)C=C1C[C@@H](c2ccccc2C(F)(F)F)O[C@@H](c2ccccc2C(F)(F)F)O1`, the composite z-score in experiment [1] was -0.245 (inactive); in the experiment on XIP peptide (Xip251-270), -0.277. Besides, the z-score in experiment [2] was -1.82; in experiment [3], 0.189 (inactive); in experiment [4], -0.319 (inactive); in experiment [5] it was -0.595 (inactive).

For the compound `CCN(CC)c1ccc(N2CC=CC34O[C@@H]5/C=C\CCC(C)OC(=O)C5[C@H]3C(=O)N(C(CO)C(C)C)[C@@H]4C2=O)cc1` (some centres not stated), the composite z-score in experiment [1] was 0.0003 (inactive); in the experiment with XIP peptide (Xip251-270) it was -0.431. Besides, the z-score in experiment [2] was -0.214; in experiment [3], -6.03 (inactive); in experiment [4], 0.0858 (inactive); in experiment [5], 0.0174 (inactive).

For the compound `COc1cc2c(cc1OC)CN(C(=O)[C@H]1[C@@H]3C(=O)O[C@@H](c4ccccc4)[C@@H](c4ccccc4)N3[C@@H](c3ccc(O)cc3)[C@]13C(=O)Nc1ccc(C#CC4=CCCCC4)cc13)CC2`, the composite z-score in experiment [1] was 0.546 (inactive); with XIP peptide (Xip251-270) it was 0.795. The z-score in experiment [2] is -2.08; in experiment [3], 1.4 (inactive); in experiment [4], 0.138 (inactive); in experiment [5], 0.352 (inactive).

In the case of `COCCn1c(C(=O)N2CCCC2)cc2c1C[C@H]1CN(C(=O)c3ccccc3)[C@@](Cc3ccc(F)cc3)(C(=O)OC)[C@@H]21`, the composite z-score in experiment [1] was 0.254 (inactive); in the experiment with XIP peptide (Xip251-270) it was 0.794. Besides, the z-score in experiment [2] is -1.01; in experiment [3] it was -5.83 (inactive); in experiment [4], 0.0536 (inactive); in experiment [5], 0.375 (inactive).

As for `C=CCNC(=O)[C@H]1[C@@H]2C(=O)O[C@@H](c3ccccc3)[C@@H](c3ccccc3)N2[C@@H](c2ccc(OCCO)cc2)[C@]12C(=O)N(C(=O)OCCOC)c1ccccc12`, the composite z-score in experiment [1] is 0.95 (inactive); in the experiment on XIP peptide (Xip251-270), 0.846. Besides, the z-score is -1.63 in experiment [2], -4.21 (inactive) in experiment [3], -0.105 (inactive) in experiment [4] and -0.0934 (inactive) in experiment [5].

With `O=C1NC(=O)C2C1C=CC(C(O)C(c1ccccc1)c1ccccc1)N2Nc1ccc(Cl)cc1Cl` (configuration not stated), the composite z-score in experiment [1] was 0.69 (inactive); in the experiment with XIP peptide (Xip251-270), -0.0049. Also, the z-score in experiment [2] is -0.289; in experiment [3] it was -4.15 (inactive); in experiment [4] it was 0.735 (inactive); in experiment [5] it was 0.889 (inactive).
